# In the library only some 1.3% were active in any assay of this set; here they are far more common.
# SARS PLpro yeast: blocks SARS-CoV papain-like protease in a yeast assay. S. cerevisiae expressing SARS-CoV PLpro, growth rescue. Potency, µM (highest dose often 32.9 µM), for the others: top-dose activity, positive = growth rescue, most hits filed as activators. 0.19% of 330,000 active. AID 485353; calls by dose curve; further: 0% is about no effect; nearly all actives have a fitted effect of over 55% in size
# Vaccinia Venus: inhibitors of vaccinia virus (Venus reporter). Vaccinia virus Venus reporter expression, fluorescence. Potency, µM (series often up to 36.5 µM), for the others: top-dose activity change, negative = inhibition, usual class: inhibitors. 0.46% of 330,000 active; calls by dose curve; tested in A549 cells; further: on the % scale 0 is the no-effect control and ±100 the full control effect; nearly all actives have a fitted effect of over 30% in size
# AmpC inh no detg: inhibitors of E. coli AmpC beta-lactamase without detergent; AmpC nitrocefin hydrolysis, absorbance 480 nm, 0.0001% Triton; 0.52% of 330,000 active; Potency, µM (highest dose often 57.1 µM), inactives show at the top dose activity change, negative = inhibition, most hits filed as inhibitors; P00811;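 further: plate controls were no compound for no effect and no enzyme for full effect; nearly all actives have a fitted effect of over 20% in size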
# Target sequence (P00811 whole entry, looked up): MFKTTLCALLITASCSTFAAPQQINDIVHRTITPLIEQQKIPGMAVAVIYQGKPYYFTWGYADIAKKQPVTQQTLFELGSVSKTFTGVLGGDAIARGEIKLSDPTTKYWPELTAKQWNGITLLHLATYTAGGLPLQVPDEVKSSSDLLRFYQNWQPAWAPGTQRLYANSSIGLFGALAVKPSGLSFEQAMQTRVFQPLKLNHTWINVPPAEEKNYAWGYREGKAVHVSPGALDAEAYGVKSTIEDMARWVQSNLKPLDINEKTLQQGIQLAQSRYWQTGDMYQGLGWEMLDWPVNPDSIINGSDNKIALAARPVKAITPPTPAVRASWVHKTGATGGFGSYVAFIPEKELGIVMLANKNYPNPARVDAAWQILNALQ
#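 AmpC (5.3 nM in the dispensed reagent) in 20 mM phosphate pH 7.0 with 0.01% (detergent screen) or 0.0001% Triton X-100 was preincubated with compounds for 15 min at room temperature. Nitrocefin was then added from an 800 uM solution, and hydrolysis was followed at 480 nm.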
# VACV mCherry inh: vaccinia inhibition (mCherry reporter) | Vaccinia virus mCherry reporter infection, fluorescence | 0.63% of 310,000 active | AID 720579 | Potency, µM (highest dose often 36.5 µM), for inactives: at the highest dose activity change, negative = inhibition, hits mostly inhibitors; calls by dose curve; tested in A549 cells; further: on the % scale 0 is the no-effect control and ±100 the full control effect; nearly all actives have a fitted effect of over 35% in size
# AMA1-RON2 inh: inhibitors of Plasmodium falciparum AMA1-RON2 interaction; AlphaScreen AMA1-biotinylated RON2 peptide binding; 0.2% of 360,000 active; AID 720542; Potency, µM (doses to about 58.2 µM), for the others: top-dose activity change, negative = inhibition, usual class: inhibitors;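 further: 0% = vehicle wells and -100% = peptide control; nearly all actives have a fitted effect of over 45% in size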
#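 AMA1 (3D7) with his tag at 25 nM final met compounds first, then biotinylated RON2 peptide at 25 nM; detection used donor plus acceptor beads, 10 µg/mL apiece, read by AlphaScreen after 30 min at room temperature.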
# AmpC inh detg: inhibitors of E. coli AmpC beta-lactamase with detergent | P00811 | AmpC hydrolysis of nitrocefin, absorbance 480 nm, 0.01% Triton | Potency, µM (series often up to 114 µM), inactives show at the highest dose activity change, negative = inhibition, hits mostly inhibitors | 0.041% of 370,000 active;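 further: 0% = no-compound wells and -100% = no-enzyme wells; nearly all actives have a fitted effect of over 25% in size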
#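 AmpC (5.3 nM in the dispensed reagent) in 20 mM phosphate pH 7.0 with 0.01% (detergent screen) or 0.0001% Triton X-100 was preincubated with compounds for 15 min at room temperature. Nitrocefin was then added from an 800 uM solution, and hydrolysis was followed at 480 nm.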
# * marks the source's active call; other numbers are inactive results; i = inactive; ? = inconclusive; nt = no result given; [ ] = dose if it differs, or a comment. Unless noted, the call rests on the fitted dose curve; in most records, active means well fitted curve in the direction sought with a large enough effect; inconclusive means small, poorly fitted or top-dose-only effect, or another doubt; inactive means no such curve, though single readings can be large; an effect the other way counts as inactive or inconclusive. Potency means the concentration at half of the fitted maximal effect.
SMILES,SARS PLpro yeast,Vaccinia Venus,AmpC inh no detg,VACV mCherry inh,AMA1-RON2 inh,AmpC inh detg
Cc1ccc(C2CC(c3ccccc3C)n3nc(N)nc3N2)cc1 (stereo not given),-14%,-4%,16%,3%,-1%,?
Cc1cnc(-n2ncc(C(=O)NCC3COCCO3)c2C2CC2)nc1-c1cccs1 (stereo not given),nt,-8%,nt,-18%,nt,nt
Cc1cccc2c(N3CCCC3)nc(CNS(=O)(=O)c3ccccc3Cl)nc12,nt,3%,nt,-6%,nt,nt
CN=C(c1ccco1)n1c(=S)nc(-c2ccco2)n(C)c1=S,4%,13µM*,-27%,?,3%,-7%
COc1cccc(-n2nc(C#N)c(Cl)cc2=O)c1,-18%,18µM*,-21%,?,-22%,-1%
C#CCOCCOCCOCCNc1nc(N2CCN(C(=O)CCCCCCCCCCNC(=O)[C@@H](CCSC)n3cc(CCO)nn3)CC2)nc(N2CCN(C(=O)CCCCCCCCCCNC(=O)[C@@H]([C@H](C)O)n3cc(C)nn3)CC2)n1,9%,?,229%,-1%,-1%,-3%
Cn1cnnc1Sc1ccc(CN2CCOc3ccc(C4=CCCCC4)cc3C2)o1,nt,-15%,nt,-18%,nt,nt
COc1ccc2nc(Nc3nc4cc5c(cc4s3)OCO5)sc2c1,-21%,-13%,22µM*,-22%,23%,2%
Oc1ccccc1C(Nc1nccs1)c1ccc2cccnc2c1O (stereo not given),-7%,?,-58%,8.9µM*,-21%,-8%
Cc1cccc(-c2n[nH]c(=S)n2Cc2ccccc2)c1,8.9µM*,-13%,-7%,-16%,0%,-1%
COc1nn(-c2ccccc2)c(=O)c(Cl)c1Cl,-9%,28µM*,-6%,?,-19%,?
CC(C)(C)NC(=O)CCN(/N=C/c1ccc([N+](=O)[O-])o1)C1=NS(=O)(=O)c2ccccc21,-11%,10µM*,-5%,?,2%[11.6 µM],-3%
COC(=O)COc1cccc2c(=O)n(CC(=O)N3CCCc4ccccc43)ccc12,-2%,-1%,0.63µM*,i,1%,?
O=C(N/N=C/c1ccccc1)c1[nH]c2ccc(Br)cc2c1-c1ccccc1,-19%,-28%,-31%,?,6%,0%
CC1CCCCN1CC(=O)Nc1ccc(N2CCCCCC2)cc1 (stereo not given),0%,-17%,39%,-12%,28µM*,-2%
CN(C)c1nc2cc3c(cc2cc1CN(CC1CCCO1)C(=O)c1cccc(F)c1)OCO3 (stereo not given),nt,3%,nt,-10%,nt,nt
O=S(=O)(Nc1cccc(-c2ccc(N3CCCCCC3)nn2)c1)c1ccccc1Cl,0%,nt,2.5µM*,nt,-15%,-11%
O=C(Oc1c(-c2ccccc2Cl)oc2ccccc2c1=O)c1ccc(Cl)cc1,-6%,-13%,18µM*,-6%,-1%,-6%
O=C(c1ccc([N+](=O)[O-])cc1[N+](=O)[O-])N1CCCC1,0%,-4%,-9%,-25%,-18%,1%
CC1C(=O)N(Cc2cn(Cc3ccco3)nn2)CCS(=O)(=O)N1Cc1ccc(-c2ccccc2C(F)(F)F)cc1 (stereo not given),nt,-23%,nt,4%,0%,nt
Nc1nc(-c2ccccc2)[nH]c(=O)c1N=O,-4%,13µM*,-9%,?,6%,-19%
COc1cc(=O)n2c(c1C(=O)NCc1ccco1)CCN(Cc1ccc3ccccc3c1)CC2,nt,-12%,nt,i,nt,nt
O=C(NCc1ccccc1)C(=O)NCC1OCCN1S(=O)(=O)c1ccc([N+](=O)[O-])cc1 (stereo not given),1%,?,-49%,10µM*,-6%,3%
CCCNC(=O)Cn1sc2nc(C)cc(C)c2c1=O,-8%,-6%,?,-2%,-2%,79µM*
COC(=O)C1=C(C)N(Cc2ccccc2)C(=NCc2ccccc2)N[C@H]1c1cccc(F)c1,-2%,?,75%,?,-8%,-11%
SMILES,SARS PLpro yeast,Vaccinia Venus,AmpC inh no detg,VACV mCherry inh,AMA1-RON2 inh,AmpC inh detg
O=S(=O)(Nc1nc2ccccc2s1)c1ccc(Br)s1,-3%,-7%,32µM*,i,-3%,?
COc1cc(-c2cc(NC=O)c3ncc(-c4ccc(C(C)=O)cc4)n3c2)ccc1O,nt,11µM*,nt,10µM*,38%,nt
Cc1cccc(NC(=O)NNC(=O)c2cc3ccccc3cc2O)c1C,6%,-1%,?,0%,44%,1%
Cc1ccc(N(C(=O)CCl)C(C(=O)NC2CCCCC2)c2cccnc2)cc1C (stereo not given),-6%,7.1µM*,175%,?,-6%,-6%
CCN(C(=O)CSc1nc2ccccc2nc1Cc1ccc(F)cc1)c1cccc(C)c1,nt,-9%,nt,-7%,nt,28%
COc1ccc(Nc2ncnc3c2cnn3-c2ccc(C)cc2)cc1Cl,nt,-14%,nt,-18%,nt,7%
Cc1oc(-c2cccc(Cl)c2)nc1CN1CCC(C(=O)N2CCN(c3ccccc3F)CC2)CC1,0%,16µM*,188%,?,7%,7%
CN(C)CC(C)(C)CNC(=O)c1cnn(-c2nccc(-c3ccc4c(c3)OCO4)n2)c1-c1ccco1,nt,4%,nt,-8%,nt,nt
Oc1ccc(CNc2ccccc2)c2cccnc12,10µM*,nt,-50%,nt,-74%,?
Cc1cc(/C=C/c2ccnc3ccccc23)ccc1N(C)C,nt,-16%,nt,-4%,nt,nt
O=C(c1ccco1)N1CCN(/C(=N/S(=O)(=O)c2cccs2)c2ccccc2Cl)CC1,1%,-12%,7.1µM*,nt,1%,6%
Cc1ccc(C(=O)NCCc2nnc3n2CCN(C(=O)c2ccnc(Cl)c2)CC3)cc1,nt,2%,nt,0%,nt,nt
O=C(CNC1CCCCCC1)Nc1ccc(S(=O)(=O)NC2CC2)cc1,4%,-11%,0.16µM*,-17%,4%,0%
CN(C)c1ccc(CNC(=O)C2Cc3c(-c4ccccc4Oc4ccccc4)ccnc3O2)cc1 (stereo not given),nt,-25%,nt,9%,10µM*,nt
Cc1c(C(=O)N(C)C2CCOC2)sc2ncnc(NCc3ccc4c(c3)OCO4)c12 (stereo not given),nt,5%,nt,-12%,nt,nt
C[C@@H]1CN([C@H](C)CO)C(=O)Cc2cc(NC(=O)Nc3ccccc3)ccc2O[C@@H]1CN(C)Cc1ccc2c(c1)OCO2,0%,28µM*,115%,?,5%,nt
COc1ccc(N=C2S/C(=C\c3ccc(Cl)c([N+](=O)[O-])c3)C(=O)N2CCN(C)C)cc1,-3%,?,156%,-23%,14µM*,-11%
NS(=O)(=O)c1ccc(CCNc2nc3c(-c4cccc(F)c4)nnn3c3ccc(Cl)cc23)cc1,nt,-19%,nt,-25%,nt,10%
Cc1ccccc1Nc1c(-c2ccc(O)cc2)nc2c(C)cccn12,nt,-24%,nt,-23%,nt,-6%
CC(=O)OC(C)(C)/C=C/C(=O)C(C)(O)C1[C@H](O)C[C@@]2(C)C3CC=C4C(CC[C@@H](O)C4(C)C)[C@]3(CO)C(=O)C[C@]12C (stereo not given in full),3%,35µM*,13%,7.1µM*,9%,-10%
CC(=O)c1ccc(NC(=O)c2ccc(S(=O)(=O)N3CCCC3)cc2)cc1,-6%,-10%,-39%,-15%,-3%,-4%
